In PubChem BioAssay (NCI) one finds growth data, which are given here for 15 compounds.

Among the test systems are NCI-H23 lung; NCI-H226 lung; NCI-H322M lung; HOP-62 NSCLC; NCI-H460 lung; HOP-92 NSCLC; NCI-H522 lung; 786-0 renal; COLO 205 colon; A549/ATCC NSCLC.
Test in all cases: NCI-60 one-dose screen, 48 h (100 = growth as untreated, 0 = no growth, -100 = all killed)
Holding throughout (details): 10 µM unless noted

About 83,000 compounds went through this panel and 20% of them were active in at least one assay; those are over-represented in the sample as a whole.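 Single-concentration screen, 48 h exposure, 96-well plates. Endpoint: percent growth. Below 10 = active.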 A number with no mark means an inactive call. Active and inactive are the calls of the source.

Turning to `Cc1cc2cc3cc(C)c(N(C)C)cc3nc2cc1N(C)C`, the growth is 23.9% with NCI-H23 lung; 54.8% with NCI-H226 lung; 22.3% with NCI-H322M lung; 23.1% with HOP-62 NSCLC; 8.26% (active) with NCI-H460 lung; -37% (active) in the assay on HOP-92 NSCLC. Also, the growth with NCI-H522 lung is -11.7% (active); in the assay with 786-0 renal it was 28%; in the assay on COLO 205 colon, -23.8% (active).

Take `COc1ccc2[nH]c(=O)c(/C=C/C(=O)c3ccc(Nc4nccc(-c5ccc6ccccc6c5)n4)cc3)cc2c1`: the growth in the assay on NCI-H23 lung is 104%; with NCI-H226 lung, 96.6%; in the assay with NCI-H322M lung, 97.7%; in the assay with HOP-62 NSCLC, 102%; with NCI-H460 lung, 102%; in the assay with HOP-92 NSCLC, 81.8%. Further, the growth with NCI-H522 lung is 99.5%; in the assay with 786-0 renal, 93.5%; in the assay with COLO 205 colon it was 104%.

Take `COc1ccc(CN2C(=O)/C(=C\c3cc(OC)c(OC)c(OC)c3)c3cc(OC)ccc32)cc1`: the growth is -44% (active) in the assay on NCI-H23 lung; -21.1% (active) with NCI-H226 lung; 8.29% (active) in the assay with NCI-H322M lung; 17.1% in the assay with HOP-62 NSCLC; -42.2% (active) with NCI-H460 lung; 37.6% in the assay with HOP-92 NSCLC. Besides, the growth with NCI-H522 lung was -70.1% (active); with 786-0 renal, 9.78% (active); in the assay on COLO 205 colon it was -46.3% (active).

In the case of `O=[N+]([O-])c1cccc(-c2nc3sccn3c2-c2ccnc(NCCNS(=O)(=O)c3ccc(C(F)(F)F)cc3)n2)c1`, the growth in the assay with NCI-H23 lung was 43.3%; in the assay with NCI-H226 lung, 40.3%; with NCI-H322M lung, 61.8%; in the assay on HOP-62 NSCLC it was 73%; in the assay on NCI-H460 lung, 33.4%; in the assay on HOP-92 NSCLC it was 44.7%. In addition, the growth was 34.3% in the assay on NCI-H522 lung, 60.3% in the assay on 786-0 renal and 37.2% in the assay on COLO 205 colon.

With `Oc1c(Cl)cc(Cl)cc1CNc1nccnn1`, the growth is 102% with NCI-H23 lung; 92% with NCI-H226 lung; 99.3% in the assay on NCI-H322M lung; 103% in the assay with HOP-62 NSCLC; 109% in the assay with NCI-H460 lung; 101% with HOP-92 NSCLC. The figures for the growth with NCI-H522 lung, in the assay with 786-0 renal and with COLO 205 colon were 105%, 111% and 100%, respectively.

Turning to `CSc1nc2sc3c(c2c(=O)n1-c1ccc(C(C)C)cc1)CCC(=O)C3`, the growth in the assay on NCI-H23 lung was -1.79% (active); with NCI-H226 lung, 65.6%; in the assay on NCI-H322M lung it was 31.6%; with HOP-62 NSCLC, 15.2%; with NCI-H460 lung, 1.54% (active); in the assay with HOP-92 NSCLC it was -18.2% (active). The growth is -75.3% (active) in the assay on NCI-H522 lung, 18.7% in the assay on 786-0 renal and -67.7% (active) in the assay with COLO 205 colon.

As for `Cc1cc(=O)oc2cc(Oc3nc(-c4ccc(Cl)cc4)cn4c(-c5ccc(Cl)cc5)cnc34)ccc12`, the growth was 78.1% with NCI-H23 lung; 93% in the assay on NCI-H226 lung; 95.9% with NCI-H322M lung; 99.7% with HOP-62 NSCLC; 93.3% in the assay with NCI-H460 lung; 91% in the assay on HOP-92 NSCLC. The growth in the assay on NCI-H522 lung was 95.8%; in the assay with A549/ATCC NSCLC, 101%; in the assay with COLO 205 colon, 97.5%.

Take `C/C(Cc1ccc(Cl)cc1)=C(\c1ccc(OCCN2CCCCCC2)cc1)c1ccc(OC(=O)Cc2ccccc2)cc1`: the growth in the assay on NCI-H23 lung was 71.3%; in the assay with NCI-H226 lung, 84.1%; in the assay on NCI-H322M lung, 67.3%; in the assay with HOP-62 NSCLC, 85.7%; with NCI-H460 lung, 18.2%; with HOP-92 NSCLC, 48.4%. The growth is 62.9% in the assay with NCI-H522 lung, 65% in the assay on 786-0 renal and -45.1% (active) with COLO 205 colon.

As for `CCCCCCCCCCCCCCCCCCNC(=O)[C@H]1CSC(c2ccc(F)c(OC)c2)N1` (stereo partly drawn), the growth with NCI-H23 lung is 5.24% (active); in the assay on NCI-H226 lung, -69% (active); with NCI-H322M lung, -22.2% (active); in the assay on HOP-62 NSCLC, -97.6% (active); in the assay on NCI-H460 lung it was -77.7% (active); with HOP-92 NSCLC it was -5.83% (active). The values for the growth in the assay on NCI-H522 lung and with 786-0 renal were 7.12% (active) and -10.6% (active), respectively.

For `COc1ccc(CN(c2ccc(C)cc2)C2OC(=O)c3ccccc32)cc1OC` (stereo not drawn), the growth with NCI-H23 lung is 106%; with NCI-H226 lung it was 91.1%; with NCI-H322M lung it was 99.6%; with HOP-62 NSCLC, 106%; in the assay with NCI-H460 lung it was 101%; in the assay with HOP-92 NSCLC, 91.3%. The results for the growth in the assay with NCI-H522 lung, in the assay with 786-0 renal and with COLO 205 colon were 97.2%, 98.5% and 138%, respectively.

For the compound `COc1ccc2nc3cc(Cl)ccc3c(N3CCN(c4nccc(Nc5ccccc5)n4)CC3)c2c1`, the growth was 69.8% in the assay on NCI-H23 lung; 95.4% with NCI-H226 lung; 88.3% in the assay with NCI-H322M lung; 79.2% in the assay on HOP-62 NSCLC; 67.4% in the assay with NCI-H460 lung; 67% in the assay with HOP-92 NSCLC. In addition, the growth in the assay on NCI-H522 lung is 7.15% (active); in the assay with 786-0 renal, 59.1%; in the assay on COLO 205 colon, 89.8%.

In the case of `CCOC(=O)CC(=O)c1c(C)cc(C)cc1C`, the growth is 111% in the assay with NCI-H23 lung; 104% in the assay on NCI-H226 lung; 114% in the assay with NCI-H322M lung; 110% in the assay with HOP-62 NSCLC; 105% in the assay on NCI-H460 lung; 111% with HOP-92 NSCLC. For the same compound, the growth with NCI-H522 lung is 62.5%; in the assay on 786-0 renal, 98.3%; with COLO 205 colon, 117%.

As for `Cc1ccc2c(c1)C(=O)c1c-2c(OCCCN(C)C)nc2ccccc12`, the growth in the assay on NCI-H23 lung was 7.88% (active); in the assay on NCI-H226 lung, 32.8%; in the assay with NCI-H322M lung, 19.6%; with HOP-62 NSCLC, 19.9%; in the assay with NCI-H460 lung, -8.22% (active); in the assay on HOP-92 NSCLC, -10.7% (active). For the same compound, the growth is -11% (active) with NCI-H522 lung, 44.7% in the assay on 786-0 renal and -30.6% (active) in the assay on COLO 205 colon.

On to `O=C1C(=O)N(CCCCn2cc(CO)nn2)c2ccccc21`, for which the growth was 98.2% in the assay on NCI-H23 lung; 97.4% in the assay on NCI-H226 lung; 108% in the assay on NCI-H322M lung; 96.3% with HOP-62 NSCLC; 101% with NCI-H460 lung; 106% in the assay with HOP-92 NSCLC. In addition, the growth is 90.1% with NCI-H522 lung and 99.9% in the assay with 786-0 renal.

With `COc1ccc(C2c3ccc4ccccc4c3Oc3ncnc(N)c32)cc1` (stereo not drawn), the growth with NCI-H23 lung was 83%; with NCI-H226 lung, 63.9%; in the assay with NCI-H322M lung, 88%; in the assay with HOP-62 NSCLC, 45.1%; with NCI-H460 lung it was 92.4%; with HOP-92 NSCLC it was 70.4%. The results for the growth in the assay on NCI-H522 lung, in the assay on 786-0 renal and in the assay on COLO 205 colon were 46.2%, 97.1% and 94.5%, respectively.
